# Bioassay records: PubChem BioAssay, SRMLSC
# Compounds with a hit are over-represented: about 6.3% of the library has one in this group of screens.
# A340 absorber: compound absorbs light at 340 nm | compound absorbance at 340 nm, fold over control | fold change at 10 µM | 65,000 tested, under 10 active | AID 708;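 active means at 10 µM dose, initial 340 nm absorbance at least 2 fold that of control wells; inactive means change under 2 fold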;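 further: initial absorbance extrapolated from kinetic A340 decline of NADH oxidation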
# Spn DPM-DC inh: blocks S. pneumoniae diphosphomevalonate decarboxylase. purified DPM-DC, PK/LDH coupled NADH fluorescence. calls only at 10 µM. actives 0.49% (n = 65,000). AID 556;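 active means the 320 compounds with the highest percent inhibition in the single-dose primary screen, excluding strongly autofluorescent ones, cut at about 32% in these data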;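 further: kinetic rate of NADH fluorescence loss reporting ADP formed by the decarboxylase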
# NADH coupling: blocks coupling enzymes of NAD/NADH assays | IC50, µM (top dose mostly 10 µM), for inactives: at the highest dose inhibition | coupled PK/LDH NADH assays, four targets | actives 0.02% (n = 65,000) | AID 774;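 active means single-dose screening hits from any of four coupled enzyme assays that gave an IC50 when retested across doses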;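 further: the DPM-DC format reads NADH fluorescence rather than 340 nm absorbance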
# Fluor 339 460: intrinsic fluorescence of library compounds, ex339/em460 – biochemical, MLSMR library, data from DPM-DC assay, artefact control, profiling panel; fluorescence fold increase at 10 µM; compound autofluorescence, ex339/em460 nm, NADH buffer; stronger effect = higher value; 1 = no-compound wells, NADH background; AID 709; actives 5.5% (n = 65,000);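 active means at 10 µM, mean starting fluorescence two-fold or more over control wells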;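 further: signal is the first read of a kinetic run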
# Spn PMK inh: inhibitors of Streptococcus pneumoniae phosphomevalonate kinase. purified PMK, PK/LDH-coupled NADH absorbance 340 nm. inhibition, % at 10 µM. actives 0.49% (n = 65,000);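 active means top-ranked compounds by inhibition in the single 10 µM screen, taking a fixed number of the strongest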;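 further: 0% = full reaction with DMSO carrier and 100% = background rate without enzyme reaction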
# Spn MK inh: S. pneumoniae mevalonate kinase inhibition | inhibition, % at 10 µM | AID 555 | actives 0.48% (n = 65,000) | purified MK, PK/LDH-coupled NADH absorbance 340 nm;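 active means ranked among the strongest by inhibition in the single 10 µM screen, a fixed top-ranked set picked for dose follow-up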
# Numbers without * were called inactive; i = inactive; / = no result shown; + = active, no number; [ ] = remark or other dose.
SMILES,A340 absorber,Spn DPM-DC inh,NADH coupling,Fluor 339 460,Spn PMK inh,Spn MK inh
Cc1cc2nc(-c3cccnc3SCC(=O)NCc3ccco3)[nH]c2cc1C,1.06,/,8.0%,3.7*,15.0,0.0
COc1ccc(OC)c(C2C3=C(CCCC3=O)Nc3nc4ccccc4n32)c1 (configuration not stated),1.13,i,7.0%,1.71,8.0,9.0
COCCn1cc(C(=O)N2CCN(C)CC2)c2c3ccccc3n(C)c2c1=O,1.06,/,6.0%,4.61*,11.0,0.0
CC(C)Sc1nc(-c2cccs2)nc2c1c(=O)n(C)c(=O)n2C,1.1,i,9.0%,1.4,14.0,8.0
Cc1cc(C)n(-c2ccc(C(=O)Nc3nc4ccccc4s3)cc2)n1,1.02,i,10.0%,3.29*,13.0,6.0
COCCN(C(=O)CCC(=O)Nc1cccnc1)C(C(=O)NC1CCCCC1)c1ccccc1 (configuration not stated),0.96,i,5.0%,1.06,14.0,0.0
CC(OC(=O)c1cc2sccc2n1C)C(=O)NCc1ccco1 (configuration not stated),1.03,i,3.0%,1.1,8.0,0.0
Cc1ccc2cc3c(nc2c1)N(Cc1ccco1)CC3,1.09,/,3.0%,3.78*,5.0,1.0
COC(=O)c1[nH]c2ccc(C)cc2c1NC(=O)CN1CCCCC1C (configuration not stated),1.05,i,11.0%,2.29*,11.0,8.0
CC(=O)Nc1cccc(NC(=O)c2c(-c3ccccc3Cl)noc2C)c1,1.04,i,4.0%,1.03,4.0,7.0
Cc1onc(-c2ccccc2Cl)c1C(=O)Nc1ccc(-c2cn3cccnc3n2)cc1,1.09,/,9.0%,5.24*,18.0,0.0
CC1(C)Cc2nc(NCCCO)c(C#N)cc2CO1,1.05,/,2.0%,2.38*,4.0,0.0
CC(C)c1ccc(-c2nc3c([nH]2)c(=O)n(C)c(=O)n3C)cc1,1.03,+,14.0%,2.51*,0.0,7.0
Cc1cc(N2CCN(c3nc(N4CCOCC4)nc4ccccc34)CC2)c2ccccc2n1,1.07,i,7.0%,2.13*,6.0,3.0
CCn1c(=S)sc2nc(C)sc21,1.09,i,3.0%,0.98,14.0,6.0
COc1ccc(-c2cc(C(F)F)n3ncc(C(=O)NCCCN4CCCC4=O)c3n2)cc1,1.11,/,11.0%,2.2*,15.0,6.0
COc1ccc(Cl)cc1CN1CCN(c2nc(C)cc(C)c2C#N)CC1,0.98,i,1.0%,1.2,0.0,4.0
CCOC(=O)c1sc2nc(SCC(=O)NCc3ccco3)n(Cc3ccccc3)c(=O)c2c1C,1.02,+,5.0%,1.74,4.0,5.0
COc1ccc2nc(NC(=O)c3ccc4ncsc4c3)sc2c1,1.08,/,1.0%,2.19*,0.0,2.0
COc1c(F)c(F)c(C(=O)Nc2ccc3oc(-c4ccncc4)nc3c2)c(F)c1F,1.08,i,2.0%,1.62,0.0,3.0
O=C(OCC#CCSc1nnc(-c2ccccc2)o1)c1cccs1,0.98,i,2.0%,0.99,0.0,6.0
Cc1nc2nc(-c3cccnc3)nn2c(C)c1Cl,1,i,2.0%,1.01,9.0,8.0
CC(=O)N(Cc1cccnc1)Cc1cc2ccccc2[nH]c1=O,1.06,i,6.0%,1.41,13.0,4.0
N#Cc1cc2c(=O)n3ccccc3nc2n(CCCN2CCOCC2)c1=O,1.04,/,12.0%,3.88*,14.0,10.0
CCN(CC)CCNC(=O)c1cc2c(-c3ccc(Cl)cc3)nn(C)c2s1,1.1,/,5.0%,2.15*,2.0,7.0
SMILES,A340 absorber,Spn DPM-DC inh,NADH coupling,Fluor 339 460,Spn PMK inh,Spn MK inh
O=C(O)c1c[nH]c2ccc(S(=O)(=O)N3CCOCC3)cc12,1.01,i,6.0%,1.04,10.0,8.0
COc1ccc(OC)c(NS(=O)(=O)c2ccc(NC(=O)C3COc4ccccc4O3)cc2)c1 (configuration not stated),1.02,i,2.0%,1.12,0.0,7.0
CC(C)CCn1c(N)c(S(=O)(=O)c2cccs2)c2nc3ccccc3nc21,1.04,/,3.0%,3.01*,13.0,1.0
O=c1oc2ccccc2c(N2CCCCC2)c1CN1CCCCC1,1.02,i,2.0%,1.04,5.0,14.0
Cc1c(OCc2ccc(C(=O)O)o2)ccc2c3c(c(=O)oc12)CCC3,1.13,/,2.0%,2.15*,0.0,4.0
COc1cc(N2CCOCC2)ncn1,0.99,i,5.0%,1.08,12.0,3.0
C=CCn1c(=O)n(CCOC)c(=O)c2sc3ccccc3c21,1.03,/,3.0%,2.4*,11.0,7.0
CCOc1ccc(N(C)S(=O)(=O)c2ccc3[nH]cc(C(=O)NCC4CCCO4)c(=O)c3c2)cc1 (configuration not stated),1.04,i,1.0%,1.13,0.0,8.0
CCCCn1c(NC(C)=O)c(C#N)c2nc3ccccc3nc21,1.12,/,13.0%,3.83*,15.0,11.0
CC(O)c1nc2ccccc2n1Cc1nnc(-c2ccc(Cl)cc2)o1 (configuration not stated),1.02,i,5.0%,1.07,16.0,0.0
O=C(CN1C(=O)C2C3C=CC(C3)C2C1=O)Nc1ccc2nccnc2c1 (configuration not stated),1.11,/,10.0%,2.09*,10.0,9.0
CCCCNC(=O)c1c(N)n(/N=C/c2cccnc2)c2nc3ccccc3nc12,1.05,i,6.0%,1.25,2.0,11.0
CC(C)C(C(=O)NCC1CCCO1)N(Cc1ccco1)C(=O)CNS(=O)(=O)c1ccc(F)cc1 (configuration not stated),1.01,i,11.0%,1.04,27.0*,6.0
COC(=O)c1cnn2c3c(c(C)nc12)CCCC3,0.99,/,14.0%,4.83*,24.0,3.0
CCCCCn1c(N)c(C#N)c2nc3ccccc3nc21,1.05,/,7.0%,5.03*,10.0,3.0
COc1ccc(OC)c(N2C(=O)CC(Cc3ccc(C)cc3)C2=O)c1 (configuration not stated),1.05,i,1.0%,1.07,0.0,4.0
CCOC(=O)N1CCC(N2C(=O)c3ccccc3C2Nc2cc(C(=O)OC)cc(C(=O)OC)c2)CC1 (configuration not stated),1.09,/,0.0%,2.15*,0.0,0.0
O=c1cc(Cn2ccnc2)c2cc3c(cc2o1)CCC3,1.03,i,12.0%,2.21*,13.0,10.0
N#Cc1cc2c(=O)n3ccccc3nc2n(CCCn2ccnc2)c1=N,1.03,i,8.0%,1.73,14.0,3.0
CC(Oc1ccc(Cl)cc1Cl)C(=O)Nc1ccc2oc(-c3ccncc3)nc2c1 (configuration not stated),1.02,/,9.0%,3.83*,5.0,12.0
N#Cc1c(N)n(CCOC(=O)c2cccc(Br)c2)c2nc3ccccc3nc12,1,/,3.0%,2.44*,0.0,1.0
CC(C)OC(=O)C1C(=O)CC(C)(O)C(C(=O)OC(C)C)C1c1cccnc1 (configuration not stated),1.01,i,9.0%,1.08,27.0*,0.0
CCCS(=O)(=O)N1CCC(C(=O)NCCN(C)Cc2ccccc2)CC1,0.98,i,2.0%,1.14,6.0,1.0
O=C(CCn1cccc1)NCc1ccc2c(c1)OCO2,0.99,i,4.0%,1.08,10.0,2.0
